Experimental data: PubChem BioAssay (Tox21)
“And” between values parts separate entries of the source, which are not always exact repeats. Identical values can stand only once. A number with no mark means an inactive call. Entries that show only a call come without a potency. The source made the active and inactive calls. Unless noted, calls come from the whole dose curve; as a rule, active = well fitted curve in the direction sought with a large enough effect in the repeat runs; inconclusive = weak or mixed curves; inactive = no such curve, though single readings can be large; an effect the other way counts as inactive or inconclusive.

Legend:
[1] = system: thyroid hormone receptor (rat, GH3 cells); test: qHTS assay to identify small molecule agonists of the thyroid receptor (TR) signaling pathway (AID 743066; calls by dose curve; note: potency is the fitted concentration of half-maximal effect)
[2] = biological target: Estrogen receptor (Homo sapiens) (UniProt P03372); test: qHTS assay to identify small molecule antagonists of the estrogen receptor alpha (ER-alpha) signaling pathway (AID 743069; active = well fitted curve in the direction sought with a large enough effect in the signal ratio in the repeat runs, not every such curve was filed as active; inconclusive = weak or mixed curves, or effect the other way; inactive = no such curve, though single readings can be large or run the other way; the % refers to the signal ratio; note: potency is the fitted concentration of half-maximal effect)
Estrogen receptor (Homo sapiens), sequence (P03372 whole entry, looked up): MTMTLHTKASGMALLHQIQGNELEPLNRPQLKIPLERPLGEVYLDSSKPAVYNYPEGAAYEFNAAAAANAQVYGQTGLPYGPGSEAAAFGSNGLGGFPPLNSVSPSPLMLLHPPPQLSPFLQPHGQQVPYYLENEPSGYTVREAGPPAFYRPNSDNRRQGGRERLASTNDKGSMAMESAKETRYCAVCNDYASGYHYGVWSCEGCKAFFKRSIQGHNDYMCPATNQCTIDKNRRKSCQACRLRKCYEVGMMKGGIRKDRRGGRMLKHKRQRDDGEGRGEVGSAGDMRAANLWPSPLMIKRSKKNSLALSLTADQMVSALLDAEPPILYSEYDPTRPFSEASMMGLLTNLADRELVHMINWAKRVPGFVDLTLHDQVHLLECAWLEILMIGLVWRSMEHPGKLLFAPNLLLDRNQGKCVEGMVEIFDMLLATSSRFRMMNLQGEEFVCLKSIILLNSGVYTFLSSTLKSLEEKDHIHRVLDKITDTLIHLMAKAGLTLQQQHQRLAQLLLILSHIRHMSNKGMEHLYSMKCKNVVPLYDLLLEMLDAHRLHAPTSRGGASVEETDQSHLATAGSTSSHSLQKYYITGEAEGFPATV
Outline: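 In this cell-based reporter format, GripTite HEK293 cells harbouring ER-alpha-UAS-bla were grown overnight with 2% charcoal-stripped FBS, dosed with DMSO-dissolved compounds, then challenged with 17beta-estradiol. After 18 hr at 37C, beta-lactamase activity was detected by FRET fluorescence.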

[3] = qHTS assay to identify small molecule antagonists of the estrogen receptor alpha (ER-alpha) signaling pathway - cell viability counter screen (AID 743074; calls by dose curve; note: nearly all actives have a fitted effect of over 45% in size)
[4] = biological target: Estrogen receptor (Homo sapiens) (UniProt P03372); test: qHTS assay to identify small molecule agonists of the estrogen receptor alpha (ER-alpha) signaling pathway (AID 743075; calls by dose curve)
[5] = biological target: Estrogen receptor (Homo sapiens) (UniProt P03372); test: qHTS assay to identify small molecule agonists of the estrogen receptor alpha (ER-alpha) signaling pathway using the BG1 cell line (AID 743079); note: nearly all actives have a fitted effect of over 20% in size; note: potency is the fitted concentration of half-maximal effect
[6] = qHTS assay to identify small molecule antagonists of the estrogen receptor alpha (ER-alpha) signaling pathway using the BG1 cell line (AID 743080; calls by dose curve;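 note: BG1 cells stimulated with 17beta-estradiol alongside compound; series mostly up to about 70 µM; nearly all actives have a fitted effect of over 25% in size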)
Outline: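 BG1-Luc-4E2 cells (endogenous full-length ER-alpha, 4xERE luciferase) hormone-starved 5 days in charcoal-stripped FBS, plated 4,000/well for 24 h, then compound plus 17beta-estradiol for 21.5 h at 37 C; ONE-Glo luminescence read.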

[7] = qHTS assay to identify small molecule antagonists of the estrogen receptor alpha (ER-alpha) signaling pathway using the BG1 cell line - cell viability counter screen (AID 743081);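 note: compound given together with 17beta-estradiol as the ER stimulus; nearly all actives have a fitted effect of over 45% in size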; note: potency is the fitted concentration of half-maximal effect
Aromatase (Homo sapiens) = Aromatase (Homo sapiens) (UniProt P11511); test: qHTS assay to identify aromatase inhibitors (AID 743083); note: nearly all actives have a fitted effect of over 55% in size; note: potency is the fitted concentration of half-maximal effect
Aromatase (Homo sapiens), sequence (P11511 whole entry, looked up): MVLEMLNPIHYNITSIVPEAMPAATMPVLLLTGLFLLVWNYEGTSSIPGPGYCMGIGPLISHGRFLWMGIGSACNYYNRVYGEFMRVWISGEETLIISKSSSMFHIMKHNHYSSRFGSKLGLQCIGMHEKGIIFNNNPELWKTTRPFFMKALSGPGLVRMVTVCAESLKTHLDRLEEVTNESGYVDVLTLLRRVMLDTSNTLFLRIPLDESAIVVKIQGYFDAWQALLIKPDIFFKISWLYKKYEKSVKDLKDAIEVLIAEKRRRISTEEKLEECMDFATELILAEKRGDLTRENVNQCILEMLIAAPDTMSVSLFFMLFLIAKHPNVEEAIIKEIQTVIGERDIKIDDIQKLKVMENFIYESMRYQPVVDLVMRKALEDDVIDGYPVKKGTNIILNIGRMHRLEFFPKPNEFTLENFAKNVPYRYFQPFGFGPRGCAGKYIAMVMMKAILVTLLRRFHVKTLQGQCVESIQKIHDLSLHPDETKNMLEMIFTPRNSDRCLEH

[8] = qHTS assay to identify aromatase inhibitors - cell viability counter screen (AID 743084);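 note: cells stimulated with testosterone during compound exposure; nearly all actives have a fitted effect of over 55% in size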; note: potency is the fitted concentration of half-maximal effect
[9] = qHTS assay to identify small molecule antagonists of the thyroid receptor (TR) signaling pathway (AID 743065); note: nearly all actives have a fitted effect of over 55% in size; note: potency is the fitted concentration of half-maximal effect
Outline: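 GH3.TRE-Luc rat pituitary cells (two TREs driving luciferase) were dosed with compound, then stimulated with 1 nM T3 (final) for 23.5 h at 37 C. ONE-Glo luminescence was the read-out, with CellTiter-Fluor fluorescence as the cytotoxicity counter-screen.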

SMILES | Potency [1] | Potency [2] | Potency [3] | Potency [4] | Potency [5] | Potency [6] | Potency [7] | Potency (Aromatase (Homo sapiens)) | Potency [8] | Potency [9]
CCC(CC)Nc1ccc(C)c(C)c1 | inactive | inactive | inactive | inactive | inactive | inactive | inactive | inactive | inactive | 
OCc1cc(C(O)CNCCCCCCOCCCCc2ccccc2)ccc1O (stereo unspecified) |  | inactive | inactive | inactive |  |  | 23.7 µM (active) | 26.6 µM (active) | 11.9 µM (active) and 9.44 µM (active) | 10.6 µM (active) and 8.41 µM (active)
CC(C)(C)OCC1CO1 (stereo unspecified) | inactive |  | inactive |  |  |  | inactive |  | inactive | inactive
CCCCCCCCCCO[C@@H]1O[C@H](CO)[C@@H](O)[C@H](O)[C@H]1O | inactive | inactive | inactive | inactive | inactive | inactive | inactive | inactive | inactive | 
S=C([S-])NCCNC(=S)[S-].[Mn+2] | inactive |  |  |  |  |  |  | inactive | inactive | inactive
CNCCCCOc1ccccc1Cc1ccccc1 |  |  | inactive | inactive | inactive | inactive | inactive |  | inactive | 11.9 µM (active)
COc1ccc(S(=O)(=O)N2C(=O)[C@@](c3ccccc3OC)(N3C[C@H](O)C[C@H]3C(=O)N(C)C)c3cc(Cl)ccc32)c(OC)c1 |  | 43.6 µM [inconclusive] (active) | inactive | inactive |  |  |  | 61.1 µM (active) | 30.6 µM (active) | 68.6 µM (active)
O=C(Cl)c1cc(C(=O)Cl)cc(C(=O)Cl)c1 | inactive | inactive | inactive | inactive | inactive | inactive | inactive |  |  | 
CCc1c(C(=O)NN2CCCCC2)nn(-c2ccc(Cl)cc2Cl)c1-c1ccc(Br)cc1 |  | 13.8 µM [inconclusive] (active) | inactive | inactive | 27.3 µM (active) |  | inactive |  | inactive | 8.63 µM (active)
CCCCCCCCCCCCCCCCOS(=O)(=O)O | inactive | inactive | inactive | inactive | inactive | inactive | inactive | inactive | inactive | 
CCOc1ccc(N=Nc2ccc(/C=C/c3ccc(N=Nc4ccc(OCC)cc4)cc3S(=O)(=O)O)c(S(=O)(=O)O)c2)cc1 | inactive |  | inactive |  |  |  |  | inactive | 26.9 µM (active) | 47.8 µM (active)
NC(=O)C(c1ccccc1)(c1ccccc1)[C@@H]1CCN(CCc2ccc3c(c2)CCO3)C1 |  | inactive | inactive | inactive | inactive | inactive | inactive | inactive | inactive | 26.6 µM (active)
O=C(OCCCCCCOC(=O)c1ccccc1)c1ccccc1 | inactive | inactive | inactive | inactive | 43.3 µM (active) | inactive | inactive | inactive | inactive | 
NCc1ccccc1Sc1ccccc1CO | inactive | inactive | inactive | inactive | inactive | inactive | inactive | inactive | inactive | 
CCCCCCCC#N | inactive |  |  |  |  |  | inactive |  | inactive | inactive
CN1CCC(=C2c3ccccc3Sc3ccccc32)CC1 |  |  |  |  | inactive |  |  |  |  | 8.41 µM (active)
CC(C)=CCC/C(C)=C/CC/C(C)=C/CO | inactive |  | inactive |  |  |  | inactive |  | inactive | 61.1 µM (active)
CCCCc1nc2cccnc2n1Cc1ccc(-c2ccccc2-c2nnn[nH]2)cc1 | inactive |  |  | inactive | inactive | inactive | inactive | inactive | 54.5 µM (active) | inactive
CCC(C)O (stereo unspecified) | inactive |  |  |  |  |  | inactive |  |  | inactive
CN(C)C(=O)NC1(c2ccccc2)CCN(CC[C@@]2(c3ccc(F)c(F)c3)CN(C(=O)c3ccccc3)CCO2)CC1 |  |  | inactive |  |  |  |  | inactive | inactive | 56.7 µM (active)
O=C(Nc1ccccc1)c1ccccc1O | inactive |  |  |  |  |  | inactive | inactive | inactive | 61.1 µM (active)
Nc1ccc(N)c2c1C(=O)c1ccccc1C2=O | inactive |  | inactive |  |  |  | 24.3 µM (active) |  | 17.2 µM (active) | 24.3 µM (active)
C=C1C(=C/C=C2\CCC[C@]3(C)[C@@H]([C@H](C)/C=C/[C@@H](O)C4CC4)CC[C@@H]23)C[C@@H](O)C[C@@H]1O |  | 21.3 µM [inconclusive] (active) | inactive | inactive | inactive |  | inactive | inactive | inactive | 26.6 µM (active)
CC(=O)c1ccc2c(c1)N(CCCN1CCC(CCO)CC1)c1ccccc1S2 |  | inactive | inactive | inactive | inactive | inactive |  | inactive | inactive | 11.4 µM (active)

SMILES | Potency [1] | Potency [2] | Potency [3] | Potency [4] | Potency [5] | Potency [6] | Potency [7] | Potency (Aromatase (Homo sapiens)) | Potency [8] | Potency [9]
O=C1CCCCCCCCCCCC(=O)OCCO1 | inactive | inactive | inactive | inactive | inactive | inactive | inactive | 48.6 µM (active) |  | 
CC(=O)c1ccc2c(c1)N(CCCN(C)C)c1ccccc1S2 |  | inactive | inactive | inactive | inactive | inactive | inactive |  | inactive | 10.1 µM (active)
CCCOC(C(=O)OC1CCN(C)CC1)(c1ccccc1)c1ccccc1 |  | inactive | inactive | inactive | inactive | inactive |  | inactive |  | 26.6 µM (active)
C[C@@H]1C[C@H]2O[C@@]3(O[C@@H]2C(C)(C)O)[C@H](O)[C@@]2(C)[C@@H]4CC[C@H]5C(C)(C)[C@@H](O[C@@H]6OC[C@@H](O)[C@H](O)[C@H]6O)CC[C@@]56C[C@@]46CC[C@]2(C)[C@@H]13 | inactive | inactive | inactive | inactive | inactive | inactive | inactive | inactive | inactive | 
O=C(Nc1ccc(S(=O)(=O)N2CCOCC2)cc1)c1cc(Cl)ccc1NS(=O)(=O)c1ccc(Cl)s1 |  |  |  | inactive | inactive | inactive | inactive | inactive | inactive | 18.8 µM (active)
Cc1cccc(C)c1NC(=O)CN(CC(=O)O)CC(=O)O | inactive |  | inactive |  |  |  | inactive | inactive | inactive | 
O=C1OC(=O)C2C3C=CC(C3)C12 (stereo unspecified) | inactive |  | inactive |  |  |  | inactive | inactive | inactive | 
O=S(c1cc(Cl)cc(Cl)c1O)c1cc(Cl)cc(Cl)c1O | inactive |  | inactive | inactive | inactive | inactive | inactive | inactive |  | 
O=C(O)c1ccco1 | inactive | inactive | inactive | inactive | inactive | inactive | inactive | inactive | inactive | 
C1CCCNCCC1 | inactive |  | inactive |  |  |  | inactive | inactive | inactive | 
COc1ccnc(CS(=O)c2nc3ccc(OC(F)F)cc3[nH]2)c1OC (stereo unspecified) | inactive |  | inactive | inactive |  | inactive | inactive | inactive | inactive | 
CCC(C)c1cc(C(C)(C)C)c(O)c(C(C)(C)C)c1 (stereo unspecified) | 10.7 µM (active) |  | inactive |  |  |  | inactive |  |  | 
CCCCNc1ccc(C(=O)OCCOCCOCCOCCOCCOCCOCCOCCOCCOC)cc1 | inactive | inactive | inactive | inactive | inactive |  | inactive | inactive | inactive | 
CCCCCCCCCCCC(=O)OC[C@@H](O)[C@H]1OC[C@H](OCCO)[C@H]1OCCO | inactive |  | inactive | inactive | inactive |  | inactive |  | inactive | 
CC1OC(=O)C(C)OC1=O (stereo unspecified) | inactive | inactive | inactive | inactive |  | inactive | inactive | inactive | inactive | 
Cc1ccc(N=Nc2c(O)c(C(=O)O)cc3ccccc23)c(S(=O)(=O)O)c1 | inactive |  | inactive |  |  |  | 16.7 µM (active) | inactive | 6.65 µM (active) | 
C[C@@H](c1ncncc1F)C(O)(Cn1cncn1)c1ccc(F)cc1F (stereo partly specified) | inactive | inactive |  | inactive | inactive | inactive | inactive | inactive | inactive | 
CCOC(=O)c1cccnc1 | inactive | inactive | inactive | inactive | inactive | inactive | inactive | inactive | inactive | 
NCCCN1CCOCC1 | inactive | inactive | inactive | inactive | inactive | inactive | inactive | inactive | inactive | 
CO[C@@H]1[C@H](OC(=O)/C=C/C=C/C=C/C=C/C(=O)O)CC[C@]2(CO2)[C@H]1[C@@]1(C)O[C@@H]1CC=C(C)C | inactive |  | inactive | inactive | inactive | inactive | inactive | inactive | inactive | 
CC(=O)OC[C@H]1O[C@@H](n2ncc(=O)[nH]c2=O)[C@H](OC(C)=O)[C@@H]1OC(C)=O | inactive | 2.68 µM [inconclusive] (active) | inactive | inactive | inactive | inactive | inactive | inactive | inactive | 
Cc1oc(-c2ccccc2)nc1CCOc1cccc2c1ccn2CCC(=O)O | inactive |  | inactive | inactive | inactive | inactive | inactive | inactive | 27.3 µM (active) | 
C=CC(=O)OCCOCCOCCOCCOC(=O)C=C | inactive | 62 µM [inconclusive] (active) and 61.1 µM [inconclusive] (active) | inactive | inactive |  |  | 61.4 µM (active) | 15.4 µM (active) and 17.1 µM (active) | 13.8 µM (active) and 19.2 µM (active) | 
COc1cc(Cl)ccc1Oc1ccc(Cl)cc1Cl | inactive |  | inactive | inactive | inactive |  | inactive | inactive | inactive | 
